Only some compounds are listed: those with a hit (about 21% of all), similar ones and a draw of the others.
DRD3 agonist: qHTS of D3 Dopamine Receptor Agonist: qHTS; D(3) dopamine receptor (Homo sapiens), P35462; D3R DiscoveRx beta-arrestin cells, luminescence, 90 min; max activation, %; 410,000 compounds, 0.58% hits; AID 652048, 2013; in the data active means max activation above about 30%
Target sequence (P35462 whole entry, looked up): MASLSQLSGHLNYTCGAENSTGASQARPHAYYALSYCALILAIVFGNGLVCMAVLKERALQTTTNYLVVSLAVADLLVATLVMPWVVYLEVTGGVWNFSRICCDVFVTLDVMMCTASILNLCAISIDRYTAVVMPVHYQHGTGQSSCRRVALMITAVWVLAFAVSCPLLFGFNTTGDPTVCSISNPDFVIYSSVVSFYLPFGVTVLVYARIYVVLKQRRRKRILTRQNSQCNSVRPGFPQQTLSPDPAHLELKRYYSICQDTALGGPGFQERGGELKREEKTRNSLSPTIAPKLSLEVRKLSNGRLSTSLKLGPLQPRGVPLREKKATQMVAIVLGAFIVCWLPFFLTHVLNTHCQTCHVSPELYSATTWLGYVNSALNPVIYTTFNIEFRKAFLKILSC
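Cells at 1500/well, incubated overnight, then treated with pinned compounds (dopamine as control) for 90 min at 37 degrees C. DiscoveRx reagent added for 30 - 60 minutes at room temperature; luminescence read.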
TDP1 cell noCPT: qHTS for Inhibitors of human tyrosyl-DNA phosphodiesterase 1 (TDP1): qHTS in cells in absence of CPT; 420,000 compounds, 15% hits; Potency, µM (top dose mostly 46.2 µM), hits mostly inhibitors; DT40 Tdp1-/- hTDP1 cells, no CPT, ATP luminescence, 48 h; further: nearly all actives have a fitted effect of over 55% in size
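Stably hTDP1-transfected Tdp1-null chicken DT40 cells were treated with library compounds minus camptothecin and grown for at least 48 hr at 37 °C, after which cellular ATP was quantified by luminescence.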
D3 antag: qHTS of D3 Dopamine Receptor Antagonist: qHTS; D(3) dopamine receptor (Homo sapiens), P35462; D3R cells, DiscoveRx beta-arrestin luminescence, antagonist mode; active compounds read low; max response, negative = inhibition, %; 360,000 compounds, 2.5% hits; AID 652054, 2013; in the data active means max response below about -50%; inconclusive means no clear call, values can overlap the other calls
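Cells plated overnight at 1500 cells/well, then exposed to library compounds with dopamine controls for 90 minutes at 37 degrees C. DiscoveRx reagent added for 30–60 minutes at room temperature; luminescence read, quantitative HTS format.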
IL-1B inflam inh: qHTS for Inhibitors of Inflammasome Signaling: IL-1-beta AlphaLISA Primary Screen. THP-1 LPS/ATP IL-1B secretion, AlphaLISA, 16 h; active compounds read low. activity change, % at 57.5 µM. 360,000 compounds, 4.7% hits; in the data active means activity change below about -50%; inconclusive means mostly about -30% to -49%
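THP-1 cells pretreated 1 hr with compounds (up to 57.5 uM final), then stimulated with LPS (250 ng/mL final) plus ATP (1.25 mM final); secreted IL-1B measured by AlphaLISA after 16 hr, decreased signal indicating inhibition.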
ClpP mod: qHTS Assay for Activators of ClpP; 340,000 compounds, 1.9% hits; ATP-dependent Clp protease proteolytic subunit (Bacillus subtilis (strain 168)), P80244; Potency, µM (titrated, usually from 57.5 µM); purified B. subtilis ClpP, FRET peptide cleavage, 20 min; AID 651965, 2013; active means well fitted falling curve with a large enough effect; inconclusive means small, poorly fitted or top-dose-only effect; inactive means no such curve, though single readings can be large or run the other way; further: the source files actives as falling curves though it sought activators and does not explain the sign; nearly all actives have a fitted effect of over 65% in size
Target sequence (P80244 whole entry, looked up): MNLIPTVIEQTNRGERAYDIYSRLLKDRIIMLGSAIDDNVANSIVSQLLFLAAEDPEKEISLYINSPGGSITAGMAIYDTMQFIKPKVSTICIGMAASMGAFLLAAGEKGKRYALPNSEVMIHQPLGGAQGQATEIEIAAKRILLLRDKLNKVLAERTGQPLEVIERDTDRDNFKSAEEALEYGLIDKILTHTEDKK
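FRET quenching reversal measured ClpP activation: 10 microg/mL B. subtilis ClpP at pH 8 with the FRET-FV decapeptide, read at 430 nm after 320 nm excitation. The 20-min minus 0-min signal was scaled between DMSO/no-enzyme wells and ADEP (5.8 microM final).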
DT40 TDP1 CPT: qHTS for Inhibitors of human tyrosyl-DNA phosphodiesterase 1 (TDP1): qHTS in cells in presence of CPT; chicken DT40 Tdp1-/-;hTDP1 cells + 20 nM CPT, ATP luminescence, 48 h; Potency, µM (doses to about 46.2 µM), hits mostly inhibitors; 420,000 compounds, 12% hits; further: nearly all actives have a fitted effect of over 55% in size
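Chicken DT40 Tdp1-/- cells stably complemented with human TDP1 were seeded at 400 cells/well in medium containing 20 nM camptothecin, exposed to pin-transferred compounds, and grown at 37 °C for at least 48 hr. Viability was read as ATP luminescence.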
Hits are given with their value; i = inactive; ? = inconclusive; nt = no result given. Unless noted, the call rests on the fitted dose curve; in most records, active means well fitted inhibition curve with a large enough effect; inconclusive means small, poorly fitted or top-dose-only effect; inactive means flat fitted curve, though single readings scatter.

SMILES | DRD3 agonist | TDP1 cell noCPT | D3 antag | IL-1B inflam inh | ClpP mod | DT40 TDP1 CPT
CCCSc1ncc(Cl)c(C(=O)NCc2ccc(OC)cc2)n1 | i | ? | nt | nt | i | i
COc1ccc(NC(=O)c2cncc(Br)c2)cc1S(=O)(=O)N1CCCCC1 | i | 21µM | i | i | i | ?
CC(=O)Nc1ccc(S(=O)(=O)NN=CCCc2ccccc2)cc1 | i | i | i | i | nt | i
CCC1CCCCN1S(=O)(=O)c1ccc(C(=O)Nc2nnc(-c3cccs3)o2)cc1 (configuration not stated) | i | 6.31µM | -75.5 | i | i | 6.31µM
COc1ccccc1CNC(=O)CN1C(=O)COc2ccc(S(=O)(=O)N3CCC(C)CC3)cc21 | i | nt | nt | nt | i | nt
COc1ccccc1NC(=O)CSc1oc(-c2cccs2)nc1S(=O)(=O)c1ccc(Br)cc1 | i | ? | nt | nt | i | 23µM
CCOC(=O)c1cc(C)n(CC2CCC(C(=O)Nc3cc(OC)cc(OC)c3)CC2)c1C (configuration not stated) | i | 23.1µM | nt | nt | i | ?
Cc1ccc(C)n1-c1ccc(C(=O)NC2CCN(Cc3ccccc3)CC2)cc1 | i | 21µM | -52 | -59 | i | ?
O=c1cc2nc(-c3ccccc3F)nc(SCc3ccc(Br)cc3)n2[nH]1 | i | 12µM | nt | nt | i | 18µM
COC1=CC(=O)c2ccccc2C1=O | i | 4.1µM | -71 | i | i | 3.7µM
CCOC(=O)c1cc(-c2ccccc2)n(CC(=O)Nc2ccccc2OCC)c1C | i | 9.2µM | nt | nt | i | i
CC(C)c1ccc(NCCC(=O)c2ccc(Br)cc2)cc1 | i | i | i | i | i | i
NC(=O)c1cc([N+](=O)[O-])ccc1NCc1ccc(N)cc1 | i | ? | i | i | i | ?
CCOC(=O)[C@]12CCC=C1N(Cc1ccco1)C(=O)[C@H](CC(=O)NCc1ccc(C)o1)C2 | i | i | i | i | i | i
Cc1ccc(NC(=O)C(=O)NCC(c2ccc3c(c2)OCO3)N2CCN(c3ccccc3)CC2)cc1 (configuration not stated) | i | i | nt | nt | i | i
O=c1ccn(CCc2c[nH]c3ccccc23)c2c1CCCC2 | i | i | i | -58 | nt | i
O=C(O)c1cccc2c1/C(=N/Nc1ccc([N+](=O)[O-])cc1[N+](=O)[O-])c1ccccc1-2 | i | i | -53.9 | i | i | i
COc1cc(OC)c(NC(=O)Nc2sc3nc4n(c(=O)c3c2C)CCC(C)CC4)cc1Cl (configuration not stated) | i | 5.8µM | nt | nt | i | 5.2µM
CC(NS(=O)(=O)c1ccc(OCC(=O)Nc2cccc([N+](=O)[O-])c2)cc1)c1ccccc1 (configuration not stated) | i | 21µM | i | i | nt | ?
Cc1ccc(-c2nc(S(=O)(=O)c3ccccc3)c(SCC(=O)NCC3CCCO3)o2)cc1 (configuration not stated) | i | 23µM | i | i | nt | ?
O=C(NCc1ccccc1)C(=O)Nc1c2c(nn1-c1ccc(F)cc1)CSC2 | i | 16.4µM | nt | nt | i | ?
O=C1C=CC(=O)N1Cc1ccccn1 | i | i | i | i | nt | i
CC1c2cc3c(cc2CCN1C(=O)c1cccc(Cl)c1)OCCCO3 (configuration not stated) | i | 6.5µM | i | i | i | 7.3µM
CCc1ccc(CNC(=O)CSc2c3c(nc4ccc(Cl)cc24)CCCC3)cc1 | i | ? | nt | nt | i | i
COc1ccccc1N1CCN(C(=O)Cn2ncc3c(=O)oc4ccc(C)cc4c32)CC1 | i | ? | nt | nt | i | i
SMILES | DRD3 agonist | TDP1 cell noCPT | D3 antag | IL-1B inflam inh | ClpP mod | DT40 TDP1 CPT
Cc1ccccc1C(=O)Nc1ccc2nc(Nc3cccc(C(F)(F)F)c3)cc(C)c2c1 | i | 18µM | nt | nt | i | 21µM
CCCc1cc(=O)oc2c(CNc3ccc(OCC)cc3)c(O)ccc12 | i | ? | ? | i | i | 12µM
CCCCn1nnnc1C(c1ccccc1)N1CCN(c2cccc(C)c2C)CC1 (configuration not stated) | i | 16µM | i | i | i | ?
C=C[C@@H]1c2ccccc2N(S(=O)(=O)c2ccc(C)cc2)[C@H](c2ccc(OC(C)=O)cc2)C1(C#N)C#N | i | 16µM | ? | i | i | 16µM
Cc1cc(C)cc(NC(=O)CSc2nc3nc(C)cc(C)n3n2)c1 | i | ? | i | i | i | ?
CN(CC(=O)Nc1cc(S(=O)(=O)N2CCCC2)ccc1Cl)Cc1ccc2c(c1)OCO2 | i | ? | i | ? | i | i
CCCCOc1ccc(C(=O)Nc2ccc(N3CCN(C(=O)C(C)C)CC3)cc2)cc1 | i | 7.3µM | i | i | i | 8.2µM
Cc1ccc(NC(=O)Cn2cnc3onc(-c4ccc(F)cc4)c3c2=O)c(Cl)c1 | i | i | nt | nt | i | i
CC(C)c1c(C(=O)NCCN2CCOCC2)cnn1-c1nccc(-c2ccco2)n1 | nt | i | nt | nt | nt | i
O=C(NCc1ccccn1)c1ccc(Cl)c(S(=O)(=O)N2CCOCC2)c1 | i | i | i | i | i | i
COC(=O)Nc1sc2c(c1C(N)=O)CCCCCC2 | i | 21µM | i | i | i | 16µM
CCOC(=O)C1=CCN(S(=O)(=O)c2ccc(Cl)cc2)C1c1ccccc1 (configuration not stated) | i | ? | i | i | i | ?
NC(=O)c1ccsc1NC(=O)c1nc(-c2ccccc2)n(-c2ccccc2)n1 | i | ? | i | -52 | i | ?
Cc1c(CNC2CCCCCC2)c(C(=O)O)c(C)n1Cc1c(F)cccc1Cl | i | ? | nt | nt | i | ?
COc1ccc2c3c(cccc13)C(=O)CC2 | i | 21µM | i | ? | i | 18µM
Cc1ccc(Nc2c(-c3ccccn3)nc3ccc(Br)cn23)cc1 | i | 20.6µM | nt | nt | i | 9.2µM
O=C(O)CC(Cc1ccccc1)(C(=O)O)c1ccccc1 (configuration not stated) | i | i | i | i | i | i
CCOC(=O)C1(C)CCCCCN1C(=O)c1ccc(N(C)C)cc1 (configuration not stated) | i | 20.6µM | i | i | i | ?
COCCNCCCOc1ccc(Br)cc1Cl | i | ? | -77.6 | ? | i | ?
CCOc1ccc(CNCCSc2nnnn2C)cc1OC | i | i | nt | nt | i | i
Cc1cccc([C@@H]2[C@@H]3C(=O)N(Cc4ccccc4)C(=O)[C@@H]3[C@]3(Cc4ccccc4)C(=O)N(c4cccc(Cl)c4)C(=O)N23)c1 | i | i | i | i | i | i

Source: PubChem
